Laboratory results: PubChem BioAssay (NCI)
This is part of a sample that, as a whole, favours compounds with a hit. Of some 79,000 tested, about 15% had one in any assay. The source made the active and inactive calls. Cut-off read from the data, not from the text of the source: active = growth inhibition above about 70%; inactive = the rest.

Tests used:
[1] = NCI Yeast Anticancer Drug Screen. Data for the mlh1 strain (AID 171);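 note: 0% = growth of vehicle-treated control cultures of the same strain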; conditions: S. cerevisiae mlh1 strain growth inhibition, stronger effect = higher value
Method in brief: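 Measured: yeast growth. Reference: vehicle-treated controls. Organism: strain with a defined alteration affecting DNA damage repair or cell cycle control, treated with compound.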

[2] = NCI Yeast Anticancer Drug Screen. Data for the sgs1 strain (AID 173);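 note: 0% = growth of vehicle-only control cultures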; conditions: S. cerevisiae sgs1 mutant, stronger effect = higher value
Method in brief: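 Each compound was added to cultures of the altered yeast strain. Growth was recorded, and inhibition was derived by comparison with vehicle controls.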

[3] = NCI Yeast Anticancer Drug Screen. Data for the mlh1 rad18 strain (AID 175); conditions: S. cerevisiae mlh1 rad18 strain growth inhibition, stronger effect = higher value
Method in brief: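 Genetically defined yeast (DNA repair-deficient) exposed to compounds; growth inhibition determined relative to vehicle.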

[4] = NCI Yeast Anticancer Drug Screen. Data for the rad18 strain (AID 177); conditions: S. cerevisiae rad18 mutant growth inhibition, stronger effect = higher value
Method in brief: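 Vehicle-treated cultures served as the baseline for scoring compound-induced growth inhibition in DNA-repair-mutant yeast.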

[5] = NCI Yeast Anticancer Drug Screen. Data for the rad52 strain (AID 147);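 note: 0% = growth of vehicle-treated control cultures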; conditions: S. cerevisiae rad52 mutant growth inhibition, stronger effect = higher value
Method in brief: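 The repair-mutant yeast strain was incubated with compounds, then growth was read and inhibition derived relative to vehicle.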

[6] = NCI Yeast Anticancer Drug Screen. Data for the wt1 strain (AID 149);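 note: 0% = growth of vehicle-treated wt1 cultures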; conditions: S. cerevisiae wt1 strain (SPY 50644) growth inhibition, stronger effect = higher value
Method in brief: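 Vehicle-normalised growth inhibition; strain wt1; compound exposure.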

[7] = NCI Yeast Anticancer Drug Screen. Data for the rad50EPP+ strain (AID 151);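 note: 0% = growth of vehicle-treated control cultures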; conditions: S. cerevisiae rad50 mutant strain, stronger effect = higher value
Method in brief: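 Vehicle-normalised growth inhibition; rad50EPP+ yeast strain, altered in DNA damage repair, compound-treated.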

[8] = NCI Yeast Anticancer Drug Screen. Data for the mgt1 strain (AID 153); conditions: S. cerevisiae mgt1 mutant growth inhibition, stronger effect = higher value
Method in brief: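 Vehicle-normalized growth inhibition is determined in mgt1 yeast, a strain selected for a defined alteration in DNA repair or cell cycle control.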

[9] = NCI Yeast Anticancer Drug Screen. Data for the rad50 strain (AID 155);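 note: 0% = growth of vehicle-only cultures of the same strain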; conditions: S. cerevisiae rad50 strain growth inhibition, stronger effect = higher value
Method in brief: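 A DNA repair-deficient yeast mutant serves as the test organism; compound-induced growth inhibition is calculated against vehicle-treated cells.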

[10] = NCI Yeast Anticancer Drug Screen. Data for the mec2-1 strain (AID 157); conditions: S. cerevisiae mec2-1 strain, stronger effect = higher value
Method in brief: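 Mutant yeast (mec2-1) grown with compound; growth inhibition relative to vehicle control reported.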

[11] = NCI Yeast Anticancer Drug Screen. Data for the rad14 strain (AID 159);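 note: 0% = growth of vehicle-treated control cultures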; conditions: S. cerevisiae rad14 strain growth inhibition, stronger effect = higher value
Method in brief: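 Vehicle-treated cultures served as the baseline for growth inhibition of a DNA repair-mutant yeast strain exposed to each compound.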

[12] = NCI Yeast Anticancer Drug Screen. Data for the sgs1 mgt1 strain (AID 161);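 note: 0% = growth of cultures given vehicle only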; conditions: S. cerevisiae sgs1 mgt1 strain, stronger effect = higher value
Method in brief: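 Percent growth inhibition was derived by comparing compound-exposed mutant yeast with vehicle-exposed cultures. The strain carries alterations in DNA damage repair.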

[13] = NCI Yeast Anticancer Drug Screen. Data for the CLN2oe strain (AID 163);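 note: 0% = growth of vehicle-only control cultures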; conditions: S. cerevisiae CLN2oe strain, stronger effect = higher value
Method in brief: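 Compounds are applied to yeast harbouring a defined cell-cycle control change; reduced growth compared with vehicle-treated controls gives the value.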

[14] = NCI Yeast Anticancer Drug Screen. Data for the cln2 rad14 strain (AID 165);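 note: 0% = growth equal to vehicle treated cultures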; conditions: S. cerevisiae cln2 rad14 strain, stronger effect = higher value
Method in brief: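 Readout is yeast growth inhibition versus vehicle-treated controls, using a strain with cln2 and rad14 alterations exposed to compound.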

[15] = NCI Yeast Anticancer Drug Screen. Data for the bub3 strain (AID 167); conditions: S. cerevisiae bub3 mutant strain, stronger effect = higher value
Method in brief: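 Inhibition values come from growth of compound-treated mutant yeast normalised to vehicle-treated controls.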

[16] = NCI Yeast Anticancer Drug Screen. Data for the wt2 strain (AID 169);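 note: 0% = growth of vehicle-treated yeast cultures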; conditions: S. cerevisiae wt2 strain growth inhibition, stronger effect = higher value
Method in brief: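 Against vehicle-treated controls, the growth of yeast exposed to each compound was compared, and the inhibition was recorded.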

[17] = at 5.0 µM (retest, dose inferred, filed as 0.5)
[18] = at 50.0 µM (retest, dose inferred, filed as 5.0)

Measured: growth inhibition

CCCCCc1c(CCCC)c(=O)[nH]c2cc(CNCC(OC)OC)ccc12
inactive: [1]; at 1.2 µM -5% | [1]; at 3.7 µM 13% | [1]; at 11.0 µM 52% | [2]; at 1.2 µM 10% | [2]; at 3.7 µM 23% | [2]; at 11.0 µM 69% | [3]; [17] 50% | [4]; at 1.2 µM 10% | [4]; at 3.7 µM 19% | [4]; at 11.0 µM 14%
active: [1]; at 33.0 µM 98% | [1]; at 100.0 µM 95% | [2]; at 33.0 µM 99% | [2]; at 100.0 µM 95% | [3]; [18] 96% | [3]; at 50.0 µM 87% | [4]; at 33.0 µM 98% | [4]; at 100.0 µM 94%

CC1=CC(C)(C)SC(SSSC2=NC(C)=CC(C)(C)S2)=N1
inactive: [5]; at 1.2 µM -3% | [5]; at 3.7 µM -3% | [5]; at 11.0 µM 0% | [5]; at 33.0 µM 7% | [6]; at 1.2 µM -3% | [6]; at 3.7 µM -2% | [6]; at 11.0 µM 0% | [6]; at 33.0 µM 7% | [6]; at 100.0 µM 39% | [7]; at 1.2 µM -1% | [7]; at 3.7 µM -1% | [7]; at 11.0 µM 0% | [7]; at 33.0 µM 2% | [7]; at 100.0 µM 31% | [8]; at 1.2 µM -8% | [8]; at 3.7 µM 1% | [8]; at 11.0 µM 3% | [8]; at 33.0 µM 7% | [9]; at 1.2 µM -17% | [9]; at 3.7 µM -4% | [9]; [17] -6% | [9]; at 11.0 µM -4% | [9]; at 33.0 µM 1% | [9]; [18] 48% | [9]; at 50.0 µM 15.6% | [9]; at 100.0 µM 65% | [10]; at 1.2 µM -2% | [10]; at 3.7 µM -4% | [10]; [17] 0% | [10]; at 11.0 µM 0% | [10]; at 33.0 µM 8% | [10]; [18] 15% | [10]; at 50.0 µM 10.7% | [10]; at 100.0 µM 42% | [11]; at 1.2 µM -6% | [11]; at 3.7 µM -5% | [11]; at 11.0 µM -3% | [11]; at 33.0 µM 8% | [12]; [17] -10% | [12]; [18] 61% | [12]; at 50.0 µM 39.2% | [13]; at 1.2 µM -10% | [13]; at 3.7 µM -17% | [13]; at 11.0 µM -14% | [13]; at 33.0 µM -13% | [13]; at 100.0 µM 13% | [14]; [17] -9% | [14]; [18] 6% | [14]; at 50.0 µM 2.9% | [15]; at 1.2 µM -2% | [15]; at 3.7 µM -2% | [15]; [17] -1% | [15]; at 11.0 µM 1% | [15]; at 33.0 µM 1% | [15]; [18] 24% | [15]; at 50.0 µM -3.25% | [15]; at 100.0 µM 56% | [16]; at 1.2 µM -5% | [16]; at 3.7 µM -6% | [16]; at 11.0 µM -4% | [16]; at 33.0 µM 4% | [1]; at 1.2 µM -5% | [1]; at 3.7 µM -4% | [1]; at 11.0 µM 0% | [1]; at 33.0 µM 11% | [3]; [17] -4% | [3]; [18] 42% | [3]; at 50.0 µM 29.8% | [4]; at 1.2 µM -4% | [4]; at 3.7 µM 0% | [4]; at 11.0 µM 7% | [4]; at 33.0 µM 23%
active: [5]; at 100.0 µM 78% | [8]; at 100.0 µM 89% | [11]; at 100.0 µM 90% | [16]; at 100.0 µM 85% | [1]; at 100.0 µM 88% | [4]; at 100.0 µM 88%
